# High-throughput results: PubChem BioAssay, ICCB-Longwood Screening Facility, Harvard Medical School
# HCMV UL50-53 inh – inhibitors of HCMV UL50-UL53 nuclear egress complex interaction | AID 1918969 | actives 0.15% (n = 190,000) | inhibition, % (no concentration beside the values) | HTRF UL50-UL53 interaction, normalized percent inhibition; in the data active means inhibition above about 27%, passing the limit was not always enough
# Sa growth inh – blocks Staphylococcus aureus growth. relative growth, % (test concentration not listed). S. aureus RN4220 growth, OD600, 20 h, 42 °C; stronger effect = lower value. actives 0.53% (n = 170,000);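 active means relative growth at most 50% at the other temperature and 20+ points below 30 °C, or under 10% at both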
# S aureus helic – S. aureus DNA helicase inhibition; inhibition, % (concentration not given with the values); purified S. aureus helicase, fluorescence unwinding assay; actives 0.05% (n = 120,000); in the data active means inhibition above about 25%, passing the limit was not always enough;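 further: 0% = mean of negative control wells and 100% = mean of positive control wells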
# Starred values were filed as active, the others as inactive; x = no result shown; ! = not active in a repeat. Only a selection was taken, and hits are over-represented in it overall.
SMILES,HCMV UL50-53 inh,Sa growth inh,S aureus helic
CCCCn1c(SC(F)F)nc2ccccc2c1=O,-24,105,4
CCN1/C(=C\C=C2C(=O)OC(C)(C)OC2=O)Sc2ccccc21,-25,76,-82
C=CCn1c(CN(c2ccc(F)cc2)S(C)(=O)=O)nnc1SCC(=O)c1ccc(Cl)cc1,-14,x,x
CC1=CC(=O)C=C(C)C1=NS(=O)(=O)c1ccccc1,x,-0.4*,18
Cc1cc(C(=O)Nc2ccc(Cl)cc2)c2c(C)nn(-c3ccccc3)c2n1,x,105,x
O=C(Cn1ccn(-c2ccc(F)cc2)c(=O)c1=O)Nc1ccccc1,-42,86,12
Cc1noc(C)c1CSc1nc2c(sc3ncccc32)c(=O)n1CC(C)C,38*,x,x
O=C(N/N=C/c1ccc(-c2ccc(Cl)c(C(=O)O)c2)o1)c1ccncc1,-87,77,-7
COc1cc(C2C3=C(CC(C)(C)CC3=O)OC3=C2C(=O)CC(C)(C)C3)ccc1OC(=O)N(C)C,-4,x,x
COc1ccc(C(c2ccc3cccnc3c2O)N2CCOCC2)cc1 (stereo unspecified),x,8.8*,18
COc1cc(-c2c(C#N)c(SCC#N)nc(N)c2C(=O)OC(C)C)cc(OC)c1OC,63*,100,2
CCc1ncc(C(=O)NCc2cccc(F)c2)c(C)n1,-7,x,x
Cc1ccc2c(=O)cc(CSCC(=O)Nc3nnc(C)s3)[nH]c2c1,x,95,x
O=C(Nc1nnc(C(F)(F)F)s1)c1ccccc1,14,55,13
COc1ccc(Nc2cc(C)nc3ccc(OC)cc23)cc1,-64,88,63*
Cc1ncc(CSc2ccccc2N=Cc2cc(Cl)cc(Cl)c2O)c(CO)c1O,-15,91,x
COc1ccc(CNC(=O)CN2CCN(Cc3ccccc3)C(=O)C2=O)cc1,-20,x,x
CCCC1CCC(c2ccc(C(N)=O)cc2)CC1 (stereo unspecified),x,74,-12
O=C(C1CCCN(c2nc3ncccc3n3cccc23)C1)N1CCCCC1 (stereo unspecified),-19,x,x
CCc1cc(C(=O)O)no1,-23,93,6
CCn1c(=O)cc(Nc2ccc(C)c(C)c2)[nH]c1=O,10,2.4*,-23
CC(C)(C)c1csc(NC(=O)CSC2=NCCS2)n1,4,88,-3
COc1ccc(OCc2nc(CCN(C)C(=O)CC3CCCC3)no2)cc1,-19,x,x
Cc1cc(Nc2ccc(F)cc2)nc(-n2nc(C)cc2C)n1,x,2.5*,x
CCOC(=O)c1ccc(N=Nc2ccc(O)c(CC(=O)O)c2)cc1,-35,x,x
SMILES,HCMV UL50-53 inh,Sa growth inh,S aureus helic
CCOC(=O)c1c2c(n3ccccc13)C(=O)c1ccccc1C2=O,x,9.7*,-9
CN(Cn1nc(-c2ccc3c(c2)OCO3)oc1=S)C1CCCCC1,1,45*,2
CCOC(=O)c1sc(SC#N)c(-c2ccccc2)c1N,-8,1.1*,25
O=S1(=O)CCC(S(=O)(=O)C2CCS(=O)(=O)C2)C1 (stereo unspecified),-1,119,12
O=c1c2ccccc2c2nc3c(=O)c4ccccc4c3nc12,-36,97,10
CO[C@H]1C[C@H](O[C@H]2[C@H](C)[C@@H](OC3O[C@H](C)C[C@H](N(C)C)[C@H]3OC(C)=O)[C@@H](C)C[C@]3(CO3)C(=O)[C@H](C)[C@@H](OC(C)=O)[C@@H](C)[C@@H](C)OC(=O)[C@@H]2C)O[C@@H](C)[C@@H]1OC(C)=O (stereo partly specified),-46,16,x
Cc1ccc(-c2nc(I)ccc2O)cc1,5,9.1*,-5
CCOCC(=O)Nc1ccc(OCC)cc1,-16,115,10
CS(=O)(=O)CCC(C(=O)n1nnc2ccccc21)N1C(=O)c2ccccc2C1=O (stereo unspecified),x,114,16
CCOC(=O)CNC(=O)CSc1nc2nc[nH]c2c(=O)[nH]1,-6,x,x
COc1ccc(C2CC(=O)C3=C(C2)Nc2ccccc2N(C(=O)C(F)(F)F)C3c2ccc(OC)c(OC)c2)cc1 (stereo unspecified),-9,x,x
CC(C)NC(=O)c1cn2c3c(ccc(Cl)c3c1=O)OC(C)C2 (stereo unspecified),33,101,4
COc1cccc(OC)c1C(=O)NC(=S)Nc1ccc2[nH]c(=O)[nH]c2c1,-19,112,12
CCCc1cc(O)c2c(C)cc(=O)oc2c1,-15,5.2*,5
Cc1cc(N=NC(=O)c2ccccc2)ccc1O,-40,0.6*,22
CCn1c(/N=C/c2ccccc2Cl)nc2ccccc21,72*,88,0
Cc1ccc2oc(=O)c3cc(C(=O)NCCN4CCCCC4C)sc3c2c1 (stereo unspecified),x,104,46*
Cc1cccc(-c2nc3nc(C)cc(Nc4cccc5nsnc45)n3n2)c1,-30,x,x
Cn1c(=O)n(CCN2CCOCC2)c(=O)c2c1nc1n2CCCN1c1ccc(Cl)cc1,9,x,x
